Data as given in the supplement of paper PMC8975748.
Counter-ions that a name gives are not always drawn.

What follows are compounds tested on Saccharomyces cerevisiae BY4741 SeMeCo community (assay: z-score of subpopulation abundance vs DMSO median, subpopulation auxotrophic for HLUM; higher = larger share of this subpopulation than in DMSO controls). Conditions: 10 µM; 24 h; SM minimal medium; subpopulation (auxotrophy): HLUM.
In short: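 Four plasmids, each restoring a single auxotrophy and encoding a distinct fluorescent protein, were carried by a Saccharomyces cerevisiae BY4741 community. After overnight growth to OD600 1.0 and dilution to 0.3, 70 µl per well was grown for 24 h in minimal SM medium on 384-well plates acoustically predosed with library drugs at 10 µM final. Following paraformaldehyde fixation, automated confocal microscopy was used, with single-auxotroph fluorescent strains defining thresholds and autofluorescence correction. Subpopulation abundance was then scored as a z-score against the vehicle-well median.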

Compound	z-score of subpopulation abundance
COc1cc(O)c(C(=O)Nc2nc(C(=O)NCCN(C(C)C)C(C)C)cs2)cc1OC [Acotiamide hydrochloride]	-0.39
Cc1onc(-c2c(F)cccc2Cl)c1C(=O)N[C@@H]1C(=O)N2[C@@H]1SC(C)(C)[C@@H]2C(=O)O [Flucloxacillin sodium]	-0.68
OC(CCCN1CCCCC1)(c1ccccc1)c1ccccc1 [Diphenidol HCl]	-0.39
Cc1ccccc1OCC(O)CO (configuration not stated) [Mephenesin]	-0.28
CC(C)c1c(C(=O)Nc2ccccc2)c(-c2ccccc2)c(-c2ccc(F)cc2)n1CC[C@@H](O)C[C@@H](O)CC(=O)O [Atorvastatin Calcium]	4.28
C[C@@H](O)[C@H]1C(=O)N2C(C(=O)[O-])=C(SC3Cn4cnc[n+]4C3)[C@H](C)[C@H]12 (some centres not stated) [Biapenem]	-0.81
CO/N=C(\C(=O)N[C@@H]1C(=O)N2C(C(=O)OC(C)OC(C)=O)=C(COC(N)=O)CS[C@H]12)c1ccco1 (some centres not stated) [Cefuroxime axetil]	0.39
Oc1c(Cl)cc(Cl)c2cccnc12 [Chloroxine]	32.5
CC1(C)CC[C@]2(C(=O)O)CC[C@]3(C)C(=CC[C@@H]4[C@@]5(C)CC[C@H](O)C(C)(C)[C@@H]5CC[C@]43C)[C@@H]2C1 [Oleanolic Acid]	0.12
CCOC(=O)C1=C(C)NC(C)=C(C(=O)OC)C1c1cccc(Cl)c1Cl (configuration not stated) [Felodipine]	-1.13
O=C1CCc2cc(OCCCCc3nnnn3C3CCCCC3)ccc2N1 [Cilostazol]	-0.57
Cc1nnc(SCC2=C(C(=O)O)N3C(=O)[C@@H](NC(=O)Cn4cc(Cl)c(=O)c(Cl)c4)[C@H]3SC2)s1 [Cefazedone]	-0.54
